Data reported in PubChem BioAssay.
Values without a mark were called inactive. The rule behind the calls is not given here.

The compounds below were run against Pantothenate synthetase (Mycobacterium tuberculosis (strain ATCC 25618 / H37Rv)) (UniProt P9WIL5) (assay: Recombinant Mtb pantothenate synthetase (PanC) inhibitors, coupled enzyme, confirmatory (AID 375;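 note: 0% = full reaction with vehicle and 100% = no enzyme background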)). Conditions: coupled enzyme assay; at 10 µM, hits give high values.
Chain of Pantothenate synthetase (Mycobacterium tuberculosis (strain ATCC 25618 / H37Rv)) (P9WIL5 whole entry, looked up): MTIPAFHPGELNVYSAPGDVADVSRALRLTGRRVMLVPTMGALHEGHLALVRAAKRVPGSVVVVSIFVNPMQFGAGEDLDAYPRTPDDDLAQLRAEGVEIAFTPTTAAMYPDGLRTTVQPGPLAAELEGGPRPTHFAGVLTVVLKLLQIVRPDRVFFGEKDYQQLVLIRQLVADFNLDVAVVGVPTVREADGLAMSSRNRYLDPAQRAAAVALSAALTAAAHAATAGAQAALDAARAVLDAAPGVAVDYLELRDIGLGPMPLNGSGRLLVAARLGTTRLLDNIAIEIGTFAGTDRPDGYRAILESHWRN

Row | Compound | inhibition [%]
1 | COCC(=O)N(c1ccc(C(C)C)cc1)C1C=CS(=O)(=O)C1 (centres undefined) | 0
2 | O=C(CSc1n[nH]c(-c2ccco2)n1)Nc1sc2c(c1C(=O)Nc1ccccc1)CCCC2 | 0
3 | O=C(COC(=O)c1ccc(NS(=O)(=O)c2ccc3c(c2)OCCO3)cc1)NCC1CCCO1 (centres undefined) | 2
4 | Cc1cccc(N2CCN(C(=O)C3CCCN(S(=O)(=O)c4c(C)noc4C)C3)CC2)c1C (centres undefined) | 0
5 | CSc1cccc(NS(=O)(=O)c2ccccc2)c1 | 0
6 | COc1ccc(NC2c3ncccc3C(=O)N2Cc2ccccc2)c(OC)c1 (centres undefined) | 0
7 | CC(C)(C)NC(=O)NC(=O)COc1ccccc1C#N | 3
8 | Cc1nc2ccccc2c2oc(C(=O)N3CCN(C(=O)c4ccco4)CC3)cc12 | 0
9 | COc1ccc(-c2cc(N3CCCC3)n3ncnc3n2)cc1 | 9
10 | C=CCn1c(=O)[nH]c2cc(C(=O)N3CCN(c4cc(C)ccc4C)CC3)ccc2c1=O | 4
11 | COc1ccc(N2C(=O)CC(N3CCN(c4ccccc4F)CC3)C2=O)cc1 (centres undefined) | 0
12 | Cc1ccc(C)c(S(=O)(=O)NCc2ccc(C(=O)N3CCN(C)CC3)cc2)c1 | 0
13 | Cc1cc(NC(=O)C23CCC(C)(c4nc5cc(Cl)c(Cl)cc5nc42)C3(C)C)no1 (centres undefined) | 0
14 | COc1cccc(N2CCN(Cc3nc(N)nc(Nc4ccccc4)n3)CC2)c1 | 0
15 | COc1ccc(Cl)cc1N1CCN(CCNC(=O)Nc2ccccc2C)CC1 | 0
16 | COc1ccc(-c2noc(CN(C(=O)C(C)(C)C)C(C)C)n2)cc1 | 0
17 | COC(=O)CSC1=NS(=O)(=O)c2ccccc21 | 0
18 | Cc1ccc(C2C(C#N)=C(N)Oc3cc4c(cc32)OCO4)cc1 (centres undefined) | 8
19 | C=C(C)CSc1nnc(-c2cccc(S(=O)(=O)N(C)C)c2)n1-c1cc(OC)ccc1OC | 1
20 | N#CCCCCn1c(-c2cncs2)nc2ccccc21 | 0

Row | Compound | inhibition [%]
21 | CC(O)c1n(C)c(Cl)c[n+]1C (centres undefined) | 3
22 | COc1ccccc1N(C)S(=O)(=O)c1ccc(C(=O)NC2=NCCS2)cc1 | 7
23 | CCn1c(=O)c(C(=O)Nc2cccnc2)c(O)c2ccccc21 | 0
24 | O=C(Oc1ccc2c(c1)CCC2)N1CCOCC1 | 0
25 | Cc1cc(C(=O)COC(=O)C2COc3ccccc3O2)c(C)n1CC1CCCO1 (centres undefined) | 0
26 | Cc1ccc(S(=O)(=O)Nc2cc(C(=O)O)ccc2N2CCCCC2)cc1 | 0
27 | CCN1CCN(Cc2ccccc2NC(=O)Nc2ccc(C)cc2)CC1 | 3
28 | COC(=O)C1=C(C)NC(=O)C1(Nc1ccc(Cl)cn1)C(F)(F)F (centres undefined) | 0
29 | COc1ccccc1NC(=O)CSc1nnc(-c2ccncc2)n1CC1CCCO1 (centres undefined) | 0
30 | CCn1c(=O)cc(OCC(=O)NC2CCCCC2)c2ccccc21 | 0
31 | Cc1cc(S(=O)(=O)NC2CCCCC2)ccc1OCC(=O)NCc1ccccn1 | 0
32 | Cc1cc2c(cc1C)C(=O)NC(C)(C)C2 | 0
33 | COC(=O)c1c(-c2cccs2)csc1NC(=O)CN1CCOCC1 | 0
34 | CC(C)N(C(=O)COC(=O)c1ccc(O)cc1)C(C)C | 1
35 | CCSc1nnc(NC(=O)CSc2nnc(Cc3cccn3C)n2-c2ccc(C)cc2)s1 | 5
36 | COc1cccc(C2CC(=O)Nc3c2c(=O)n(C)c(=O)n3C)c1OC (centres undefined) | 6
37 | CCS(=O)(=O)c1nc2ccccc2n1Cc1ccccc1Cl | 1
38 | COc1ccc(C(=O)c2ccccc2)c(O)c1 | 1
39 | CN(CCCC(=O)Nc1ccncc1)S(=O)(=O)c1ccc(Cl)cc1 | 3
